The text below walks through data of ChEMBL document CHEMBL3988442, “University of Dundee, Small-Polar-MMV Screening Library” (2021).

The campaign covered roughly 48,000 compounds. About 13,000 (27%) showed an effect of 50% or more. The list shows a part of the results.

The subject of this assay is Wolbachia pipientis. The experiment in a line: Anti-Wolbachia Cell-Based Screen. As to conditions: 5 µM. It is filed as functional. Also on record: scale not given: in the data most compounds retested in dose-response had high values.
In the case of `COc1ccc(C2CC(=O)NCc3nc4ccccn4c32)cn1` (stereo not given), the “Percent Effect” value turned out to be -7.087%.
Take `CN1CCC(Oc2ccc(-n3ccnc3-c3ccncc3)cc2)CC1`: the “Percent Effect” value is 114.7%.
For the compound `COc1cc(NC2CCCNC2)cc(OC)c1` (stereo not given), the “Percent Effect” value is -9.333%.
To `COc1ccc(CN2CCN(C(=O)N(C)C)[C@@H]3CS(=O)(=O)C[C@@H]32)cc1F` belongs -14.55%.
For the compound `Cc1cnc2n1CCN(C)C21CCN(C(=O)CC(C)C)CC1.O=C(O)C(F)(F)F`, the “Percent Effect” value is given as 6.371%.
Then `CNc1cccc(C2CCN(C(=O)c3cccnc3)CC2)n1`, with 107.8%; and `Cc1cc(C)n(CC2CN(Cc3noc(C4CC4)n3)CCO2)n1` (stereo not given), with 115.4%; and `CCNc1ccnc(NCC2CNCCO2)n1` (stereo not given), with -11.04%.
As for `CC(C)c1nnc2n1CCN(Cc1csc(-c3cnn(C)c3)n1)C2`, the “Percent Effect” value was -7.082%.
As for `O=C(O)C(F)(F)F.c1coc(CN2CC[C@H]3O[C@@H](COCC4CC4)CC[C@H]32)c1`, the “Percent Effect” value was found to be 103.1%.
For the compound `O=C(N[C@@H]1CN(c2ncccn2)C[C@@H]2CCCO[C@@H]21)c1ccnnc1.O=C(O)C(F)(F)F`, the “Percent Effect” value was -7.292%.
`Cc1nc(N(C)C)nc(C)c1NC(=O)c1ccco1`: the “Percent Effect” value is on record as 16.89%.
Then `Cc1c(C(=O)NCCC(=O)N2CCCC2)oc2c(F)cccc12`, with 5.296%.
`COCCC1COC2(CCN(C(=O)C3CCC3)CC2)C1` (stereo not given): the “Percent Effect” value was -7.726%.
Then `O=C(CC1CCC2(CC1)CCN(Cc1nccs1)CC2)N1CC=CC1`, with 106.8%.
In the case of `CN1CC[C@H](c2nnc(-c3cncn3C)o2)C1`, the “Percent Effect” value is -6.33%.
To `CCCNC(=O)C(C)NC(=O)CCc1ccccc1Br` (stereo not given) belongs -13.88%; to `COc1cc(N2CCCC3(CCN(c4cccnc4)C3=O)C2)ncn1.O=C(O)C(F)(F)F` (stereo not given), -87.96%; to `COc1ccc(CNCC2CNc3ccnn3C2)cn1` (stereo not given), 96.76%.
Then `CN(C)Cc1cnc2n1CCN(C(=O)Cc1ccc(F)cc1)CC2.O=C(O)C(F)(F)F`, with -6.028%; and `CS(=O)(=O)N1CC(c2ccnc(Nc3ccccn3)n2)C1`, with 102.3%.
For the compound `COCC1c2c(cnn2C)CCN1C(=O)c1cc(C)on1.O=C(O)C(F)(F)F` (stereo not given), the “Percent Effect” value worked out at 103.5%.
Then `CCN(CC1CCOC1)C(=O)CSCC(=O)Nc1ccc(C)cc1` (stereo not given), with 4.187%.
To `CCc1noc(C(C)N2CCN(Cc3nc(C)c(C)o3)CC2)n1` (stereo not given) belongs 17.35%; to `COc1ccccc1CNCCc1cccc(C(N)=O)c1`, -10.3%.
Then `Cl.Cl.O[C@@H]1C[C@@](CNCc2cccc(Cl)c2)(COc2cnccn2)C[C@@H]1O`, with -20.67%.
Consider `CC(C(=O)N1CCc2ccccc21)N1CCc2cncnc2C1` (stereo not given), for which the “Percent Effect” value is listed as 1.414%.
As for `CCN1CCC(CNC(=O)NCc2cc(-c3ccc(C)cc3)no2)C1` (stereo not given), the “Percent Effect” value is given as 6.048%.
To `CS(=O)(=O)N1C[C@@H]2CCN(C(=O)c3ccco3)[C@@H]2C1` belongs -6.962%.
To `CN1CCCN(C(=O)c2cnc(C(C)(C)C)nc2O)CC1` belongs -12.59%; to `CS(=O)(=O)N1CC2(CCN(C3CCCCC3)CC2)Cc2ccccc21`, 114.5%; to `Cc1nc(CN2CCC3(CCCN(Cc4cnn(C)c4)C3)C2=O)cs1.O=C(O)C(F)(F)F.O=C(O)C(F)(F)F` (stereo not given), 12.7%.
To `Cc1csc(C(C#N)C(=O)Nc2ccccc2)n1` (stereo not given) belongs -10.65%.
Turning to `CCCc1cc(C(=O)N2CCOC(c3nc(-c4cccs4)no3)C2)no1` (stereo not given), the “Percent Effect” value is given as 6.079%.
As for `CCN1CC2(CC1=O)CN(C(=O)N(C)C)CCN(S(C)(=O)=O)C2` (stereo not given), the “Percent Effect” value is -16.32%.
To `CC(C)(C)CN1CCOC[C@H]1c1nc(-c2cccc(F)c2)c[nH]1` belongs 4.483%; to `COC[C@@]12CC[C@@H](N3CCOCC3)C[C@H]1CCN(c1cc(C)ccn1)C2`, -3.135%; to `Cc1ccc2[nH]c(CNC(=O)C3CC4(CCNCC4)CN3C)nc2c1C` (stereo not given), 105.7%.
To `Cl.c1csc(-c2noc(C3CCCNC3)n2)c1` (stereo not given) belongs 100.6%; to `CC(C)CN1CC[C@H](c2nnc(COc3ccc(F)cc3)o2)C1`, 3.256%; to `Cc1cc(C(=O)Nc2ccc(OCC3CCOCC3)cc2)[nH]n1`, 0.7277%.
Consider `c1cnc(-c2nc(CN3CCn4c(nnc4C4CC4)C3)cs2)nc1`, for which the “Percent Effect” value is 13.95%.
To `CCN1C[C@H]2CCN(c3ncccn3)CC[C@H]2S1(=O)=O` belongs 3.931%.
To `Cn1ccnc1CN1C(=O)CO[C@H]2CN(CCCc3ccccc3)C[C@H]21` belongs -23.58%.
Regarding `Cn1c(CN2CCOCC2)nnc1C1CCCN(C(=O)CCC2CC2)C1` (stereo not given), the “Percent Effect” value turned out to be 24.17%.
With `CCCN(CC(=O)NC)C(=O)c1ccc(-c2ccsc2)nc1C`, the “Percent Effect” value is given as -3.974%.
To `COc1ccccc1C1CCN(c2ccc3cc[nH]c3n2)CC1` belongs 26.71%.
To `COCCN1CCN(CCCS(=O)(=O)c2ccccc2)CC1C` (stereo not given) belongs 8.957%; to `CC1(C)[C@H]2CC=C(CN3CCCn4nc(C(=O)O)cc4C3)[C@@H]1C2`, -7.582%.
As to `Cc1noc(C)c1C(C)C(=O)N1CCCN(C)c2ccc(Cl)cc21` (stereo not given), the “Percent Effect” value is 111.8%.
`Cc1nc(CN2CCc3ncnc(-c4ccccc4)c3CC2)cs1.O=C(O)C(F)(F)F`: the “Percent Effect” value worked out at -8.271%.
Regarding `Cn1cnc2c1CCN(Cc1nc(-c3ccco3)no1)C2`, the “Percent Effect” value was -0.7314%.
Then `c1cnc(Nc2cncc(C3CCCN(c4ncccn4)C3)n2)nc1` (stereo not given), with 144.2%.
In the case of `O=C(C1CC1)N1CCC[C@]2(C[C@@H](OCc3ccncc3)CO2)C1.O=C(O)C(F)(F)F`, the “Percent Effect” value turned out to be 6.09%.
In the case of `COc1ccc(CCN2CCCC(Cn3nc(C)nc3C)C2)cc1` (stereo not given), the “Percent Effect” value came to 9.645%.
On to `O=C(Nc1ccncc1)NC1CCN(c2ccccc2OC(F)F)C1` (stereo not given), for which the “Percent Effect” value is given as -11.28%.
To `Cc1nc(C)n(CC2CCCCN2Cc2nc3ccccc3o2)n1` (stereo not given) belongs 96.27%; to `Cc1nc(Nc2cnccn2)cc(C2CCCN2)n1.Cl` (stereo not given), 92.06%.
`CC(C)Cc1nc(COc2ccc(N(C)C(N)=O)cc2)no1`: the “Percent Effect” value is recorded as -36.1%.
To `C[C@H](NC(=O)c1cnc(-c2ccccc2)nc1O)C(N)=O` belongs -2.731%.
With `CCc1ccc(CNc2cc(-c3ccoc3C)nn2CCO)o1`, the “Percent Effect” value is reported as -16.42%.
As for `COCc1cccc(NC(C)C(=O)N(C)Cc2ccccc2)c1` (stereo not given), the “Percent Effect” value was -9.622%.
Then `CC(=O)c1cc2ncc(C(=O)NC3CCCC3)cc2[nH]1`, with 115.8%; and `Cn1nc(C2CN(C(=O)c3ccncc3)C2)c2nccnc21`, with 104.9%.
Then `CNc1cc(C2CCCN2C(=O)CCc2ccccc2F)ccn1` (stereo not given), with 87.66%; and `CC1CCCN(Cc2ccc(CNC(=O)NCc3ccncc3)cc2)C1` (stereo not given), with -7.368%.
`COCCNc1nc2c(c(NCC3CCOC3)n1)CCNCC2` (stereo not given): the “Percent Effect” value worked out at 0.8355%.
Then `CCN(C)c1ccc(C(=O)NCCCc2ccccn2)cn1`, with 1.401%; and `O=C(NCCC(=O)N1CCCc2ccccc21)c1c(F)cccc1F`, with 120%.
Regarding `N#Cc1cccc(S(=O)(=O)NC2CCN(Cc3ccccc3)C2=O)c1` (stereo not given), the “Percent Effect” value is on record as -3.444%.
Consider `NC(=O)c1nnn(-c2ccc(Br)cc2)n1`, for which the “Percent Effect” value is 2.849%.
To `Cc1n[nH]c(C2CN(Cc3ncc(C(C)C)o3)CCO2)n1` (stereo not given) belongs 3.962%; to `CC(C)(Cn1cnc(-c2ccccc2)c1-c1ccco1)N1CCOCC1`, 0.7687%.
Then `COc1cccc(CN(C)Cc2[nH]c3ccccc3c2C)c1O`, with 10.98%; and `NC(=O)c1ccc(CNC(=O)NCc2cc[nH]n2)cc1`, with 0.637%.
With `O[C@@H]1C[C@H]2CN(Cc3ccccc3Cl)[C@H](Cc3ccccc3)CN2C1`, the “Percent Effect” value was 117.1%.
Then `CN(C)[C@@H]1CCN(C(=O)NC2CCCC2)[C@H]1Cc1ccncc1.O=C(O)C(F)(F)F.O=C(O)C(F)(F)F`, with -4.406%.
To `O=C(c1ccccn1)N1C[C@@H]2CC[C@H](C1)N(C(=O)c1ccsc1)C2` belongs -66.93%; to `c1ccc(-c2noc(CN3CCc4cncnc4C3)n2)nc1`, 12.32%; to `COCCN(CCOC)Cc1nc2c(cnn2C)c(=O)[nH]1`, 107.8%.
Turning to `O=C(c1ccc2c(c1)CCCC2)N1CCn2ncnc2C1`, the “Percent Effect” value was 90.14%.
Consider `CCOC1CCCN(C(=O)c2[nH]nc(C3CC3)c2Br)C1` (stereo not given), for which the “Percent Effect” value was 12.02%.
Consider `c1c(CN2CCCCC2)nc2n1CCN(CC1CC1)C2`, for which the “Percent Effect” value came to 5.412%.
As for `Cn1ccnc1CN1CCC2(CC1)CCN(Cc1ccoc1)C2.O=C(O)C(F)(F)F.O=C(O)C(F)(F)F`, the “Percent Effect” value is reported as -4.24%.
Consider `CNC(=O)[C@H]1C[C@@H]2CN(C(=O)c3cccnc3)C[C@@H]2N1S(C)(=O)=O.O=C(O)C(F)(F)F`, for which the “Percent Effect” value is listed as 86.97%.
Then `Cc1cc(-n2cccn2)ccc1CN1CCOCC(CN(C)C)C1` (stereo not given), with -16.76%; and `Cn1ccnc1COc1ccc(CN2CCN(CCO)CC2)cc1`, with -5.223%; and `CC(C(=O)Nc1ccc(C#N)cc1)N1CCc2ccccc21` (stereo not given), with -0.338%.
Then `CN(C)C(=O)COC[C@]12COC[C@H]1CN(CCc1ccccc1)C2.O=C(O)C(F)(F)F`, with 103%; and `CCC(CO)N(Cc1ccsc1)Cc1ccc(-c2ccn[nH]2)s1` (stereo not given), with -9.048%; and `Cc1nn(-c2ccccc2Cl)c(C)c1CCC(=O)O`, with 123.4%.
Consider `O=C(c1nc(=O)[nH][nH]1)N1CCCN(CC2CCCCC2)CC1`, for which the “Percent Effect” value is on record as 4.28%.
To `CCn1nc(C)cc1C(=O)N1CC[C@H](OC)[C@H]2CN(CC3CC3)C[C@H]21.O=C(O)C(F)(F)F` belongs 3.94%.
Then `CC(C)n1cc(CN2CCCN(C(=O)C3CCCN3C)CC2)cn1` (stereo not given), with 115.6%.
To `Cc1ccc(C(=O)Nc2ccc(OC3CCN(C)CC3)cc2)c(C)c1` belongs 4.12%; to `NC(=O)CN(C(=O)Cc1ccc(C(F)(F)F)cc1)C1CCCC1`, 1.7%; to `O=C(CSc1nccc(-c2ccc3c(c2)OCO3)n1)N1CCOCC1`, 110.7%.
For `CNC(=O)c1cc2c(nc1N(C)C)CCN(c1ncccn1)CC2.O=C(O)C(F)(F)F`, the “Percent Effect” value was 100.6%.
For the compound `CCc1ccc(CN(C)c2cc(COC)nc3ccnn23)cc1`, the “Percent Effect” value is recorded as -31%.
To `Cc1cc(NC(=O)CNc2cccc(C(=O)N3CCCC(O)C3)c2)no1` (stereo not given) belongs -4.959%.
